Source: PubChem BioAssay (NCATS)
Inconclusive results are not listed. Unmarked numbers belong to inactive results. The call rests on the fitted dose curve; in most records, active means well fitted cell-killing curve with a large enough effect; inconclusive means small, poorly fitted or top-dose-only effect, or effect the other way; inactive means flat fitted curve, though single readings scatter. Where a SMILES comes first, the peptide text is derived from it. The star is where a group is joined. PhAc = O=C(Cc1ccccc1)*

Tested on: JEG-3
Experiment: Primary qHTS to identify gynecologic anti-cancer compounds using libraries of approved drugs and bioactive compounds (AID 1345084); further: nearly all actives have a fitted effect of over 55% in size
Conditions: Gynecologic cancer cell panel viability, ATPlite luminescence, 48 h; series mostly up to 57.5 µM; activity change, negative = cytotoxicity: at the top concentration
Procedure, shortened: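 Cells, 1,000 per well, plated 16 h, then exposed 48 h at 37 C to compounds. Viability by ATPlite luminescence after 15 min at room temperature.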
On the % scale 0 is the no-effect control and ±100 the full control effect.

Row | SMILES | activity change, negative = cytotoxicity
1 | COC1CC(O[C@H]2CC[C@@]3(C)C(=CC[C@]4(O)C3[C@H](O)[C@@H](O)[C@]3(C)[C@@H]([C@H](C)O)CC[C@@]34O)C2)OC(C)C1OC1CC(OC)C(OC2CC(OC)C(OC3OC(C)C(OC4OC(CO)C(O)C(O)C4O)C(OC)C3O)C(C)O2)C(C)O1 (some centres undefined) | -0.832% [at 11.6 µM]
2 | C=C1CCC2[C@](C)(CO)CCC[C@@]2(C)[C@@H]1CCC1=CCOC1=O (some centres undefined) | -0.456% [at 38.5 µM]
3 | C=C1CCC[C@]2(C)CC[C@@](O)(C(=C)C(=O)O)C[C@@H]12 | -8.89%
4 | CC1CC(=O)[C@]2(O)C(C(=O)OCCc3ccc(O)cc3)=CO[C@@H](O[C@@H]3O[C@H](CO)[C@@H](O)[C@H](O)[C@H]3O)[C@H]12 (some centres undefined) | 11.1% [at 25.3 µM]
5 | COC(=O)C1=COC(O[C@@H]2O[C@H](CO)[C@@H](O)[C@H](O)[C@H]2O)[C@@H]2[C@@](C)(O)[C@@H](OC(=O)/C=C/c3ccccc3)C[C@]12O (some centres undefined) | -12.1% [at 25.3 µM]
6 | CCC[C@H](N[C@@H](C)C(=O)N1[C@H](C(=O)O)C[C@@H]2CCCC[C@@H]21)C(=O)O | 6.07%
7 | CC1OC(OC2C(OC(=O)[C@]34CCC(C)(C)C[C@H]3C3=CCC5[C@@]6(C)CC[C@H](OC7OC(C(=O)O)C(O)C(O)C7O)C(C)(C)C6CC[C@@]5(C)[C@]3(C)CC4O)OC(CO)C2O)C(O)C(O)C1OC1OCC(O)C(O)C1O (some centres undefined) | 3.79% [at 11.6 µM]
8 | CCOC(=O)CNC(=O)[C@@H]1CCCN1C(=O)Cc1ccccc1 (PhAc-Pro-Gly-OEt) | 2.72%
9 | C/C(=C\CC[C@H](CO)[C@@H]1CC[C@]2(C)C3=C(CC[C@@]12C)[C@@]1(C)CCC(=O)C(C)(C)C1CC3)C(=O)O (some centres undefined) | -1.93% [at 25.3 µM]
10 | C=C1CCC2C(C)(C)CCC[C@]2(C)[C@H]1CC/C(C)=C/C(=O)O (some centres undefined) | -9.5%
11 | COCC1OC(OC(C)(C)C2CCC3(C)C=C(C4CCC5C4(C)CC(O)C4OC(C(C)(C)O)CCC45C)CCC3O2)C(NC(C)=O)C(O)C1O (centres undefined) | -2.42% [at 25.3 µM]
12 | C=C1CCC2[C@](C)(CCC[C@]2(C)C(=O)O)[C@H]1CC/C(C)=C/C(=O)OC (some centres undefined) | 1.19% [at 38.5 µM]
13 | COC(=O)c1c(CC=C(C)C)c(OC2OC(CO)C(O)C(O)C2O)c2ccccc2c1OC1OC(CO)C(O)C(O)C1O (centres undefined) | 4.81% [at 25.3 µM]
14 | O=C(Cc1ccccc1)OC[C@H]1O[C@H](O[C@H]2O[C@H](CO)[C@@H](O)[C@H](O)[C@H]2O)[C@H](O)[C@@H](O)[C@@H]1O | 3% [at 25.3 µM]
15 | CC1=C2C[C@H]3OC(=O)[C@H](O)[C@@]4(O)[C@@H](C)[C@@H](O)[C@H](O)C([C@@]2(C)[C@H](O)[C@@H](O)C1)[C@@]34C (some centres undefined) | 4.37% [at 38.5 µM]
16 | CC1CC(=O)C2=C(O1)OC1(C)CCC3C(C)(C)C4OC4C(=O)C3(C)C1C2 (centres undefined) | 6.79% [at 38.5 µM]
17 | COc1ccnc(CCc2nc3ncccc3[nH]2)c1 | -7.21%
18 | C/C(=C/CO)CC[C@H]1[C@]2(C)C[C@H](O)CC(C)(C)[C@H]2CC[C@]1(C)O | 9.55% [at 38.5 µM]
19 | COc1c2c(c(C)c3c1C(=O)OC3)OC1(C)CC(O)C34OC(O)(CCC3(C)C1C2)OC4(C)C (centres undefined) | -1.42% [at 25.3 µM]
20 | COC(=O)[C@]1(Cc2ccc(O)c(CC=C(C)C)c2)OC(=O)C(O)=C1c1ccc(O)cc1 | -3.54% [at 25.3 µM]

Row | SMILES | activity change, negative = cytotoxicity
21 | COc1cnc(-c2ccc(Cn3c(CC(C)(C)C(=O)O)c(SC(C)(C)C)c4cc(OC[C@@H]5Cc6ccccc6N5C(C)=O)ccc43)cc2)nc1 | 23.4% [at 38.5 µM]
22 | CCC(C)C(=O)O[C@H]1C[C@](C)(O)[C@]23OC(C)(C)[C@H](C[C@H](OC(=O)c4ccccc4)[C@]2(COC(C)=O)[C@H]1OC(=O)C(C)CC)[C@H]3OC(C)=O (some centres undefined) | 8.06% [at 25.3 µM]
23 | CC1CC2(O)OC(=O)C3=C2C(CCC3)[C@@]12C[C@@H](c1ccoc1)OC2=O (some centres undefined) | -3.95% [at 38.5 µM]
24 | COc1cc(C(C)=O)ccc1O[C@@H]1O[C@H](CO)[C@@H](O)[C@H](O)[C@H]1O | -0.995% [at 38.5 µM]
25 | COC(=O)C1=COC(OC2OC(CO)C(O)C(O)C2O)C2C(C)C(OC(C)=O)C(OC(=O)c3ccccc3)C12 (centres undefined) | 10.2% [at 25.3 µM]
26 | COc1ccnc2[nH]cc(C(=O)C(=O)N3CCN(C(=O)c4ccccc4)CC3C)c12 (centres undefined) | -3.72%
27 | C[C@@H]1O[C@@H](O[C@H]2[C@H](O)[C@@H](O)[C@H](OC[C@H]3O[C@@H](OC(=O)[C@]45CCC(C)(C)C[C@H]4C4=CCC6[C@@]7(C)C[C@@H](O)[C@H](O)[C@@](C)(CO)C7[C@H](O)C[C@@]6(C)[C@]4(C)CC5)[C@H](O)[C@@H](O)[C@@H]3O)O[C@@H]2CO)[C@H](O)[C@H](O)[C@H]1O (some centres undefined) | -6.46% [at 11.6 µM]
28 | O=C(CC1CC(c2ccc(F)cc2F)=NO1)N1CCOCC1 (centres undefined) | -3.99%
29 | COC(=O)C1=CO[C@@H](O[C@@H]2O[C@H](CO)[C@@H](O)[C@H](O)[C@H]2O)[C@@H]2[C@@H](C(=O)O)CC[C@H]12 | 8.06% [at 25.3 µM]
30 | C[C@@H]1O[C@@H](OC2C(CO)OC(OCC3OC(OC(=O)[C@]45CCC(C)(C)CC4C4=CCC6[C@@]7(C)CC[C@@H](O)[C@](C)(C(=O)O)C7CC[C@@]6(C)[C@]4(C)CC5)C(O)C(O)C3O)C(O)C2O)[C@H](O)[C@H](O)[C@H]1O (some centres undefined) | 7.96% [at 11.6 µM]
31 | OC[C@H]1O[C@@H](OC[C@H]2O[C@@H](OCc3ccccc3)[C@H](O)[C@@H](O)[C@@H]2O)[C@H](O)[C@@H](O)[C@@H]1O | -16% [at 25.3 µM]
32 | COC1OC(O)C2(CCC3(O2)C(C)CC2OC(=O)C4(C)CCCC3(C)C24)C1O (centres undefined) | 7.18% [at 38.5 µM]
33 | C=C1C(OC(C)=O)C(=O)C2C(C)(C)C(O)CCC2(C)C1CC(OC(C)=O)/C(C)=C/COC(C)=O (centres undefined) | -0.184% [at 25.3 µM]
34 | C/C(=C\CO)CC/C=C(\C)C(=O)O[C@@H]1O[C@H](CO)[C@@H](O)[C@H](O)[C@H]1O | -0.65% [at 38.5 µM]
35 | CC(=O)c1c(C)cccc1O[C@@H]1O[C@H](CO)[C@@H](O)[C@H](O)[C@H]1O | -11.8% [at 38.5 µM]
36 | CC(=O)O[C@@H]1C=C2[C@H](CC[C@@]3(C)[C@@]2(O)CC[C@H]2Cc4c([nH]c5ccccc45)[C@@]23C)O[C@@H]1C(C)(C)O | -0.0365% [at 25.3 µM]
37 | C=CC1(C)CC=C2C(CCC3C(C)(C(=O)O)CCCC23C)C1 (centres undefined) | 17.8%
38 | CC(C)c1ccc2c(c1)C(=O)CC1C(C)(C(=O)O)CCCC21C (centres undefined) | 19.8% [at 38.5 µM]
39 | CC(C)CC(=O)O[C@@H]1O[C@H](CO)[C@@H](O[C@H]2O[C@H](C)[C@@H](N[C@H]3C=C(CO)[C@@H](O[C@H]4O[C@H](CO)[C@@H](O[C@H]5O[C@H](CO)[C@@H](O[C@H]6O[C@H](CO)[C@@H](O)[C@H](O)[C@H]6O)[C@H](O)[C@H]5O)[C@H](O)[C@H]4O)[C@H](O)[C@H]3O)[C@H](O)[C@H]2O)[C@H](O)[C@H]1O | 0.194% [at 11.6 µM]
